Results: PMC5540273 (PLoS ONE, 2017)

test system: NEK7; details: concentration: 1 μM, replicates: in singlicate; n = 1
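Also: KINOMEscan kinase panel screen.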

Row | Structure (SMILES) | %Inh [%]
1 | CCCCc1nn2ncccc2c1-c1ccnc(Nc2ccc(N3CCN(C)CC3)cc2)n1 [GW684941] | 0
2 | Cc1ccc(S(=O)(=O)Nc2ccc(Nc3nccc(Nc4cccc5[nH]ncc45)n3)cc2)cc1 [GSK581271] | 0
3 | CN(C)Cc1ccc(-c2ccc3c(Nc4ccc(Oc5ccccn5)cc4)ccnc3c2)o1 [GW567148] | 0
4 | Cc1cccc(Nc2nc(N[C@H]3CCNC3)ncc2C(N)=O)c1.Cl [GSK2197149] | 0
5 | Cc1ccc(C(=O)N2CC[C@@H](O)C2)cc1-n1c(C)cc(OCc2ccc(F)cc2F)c(Br)c1=O | 0
6 | O=C(O)C(F)(F)F.O=C(O)C(F)(F)F.O=c1[nH]ccc2nc(N[C@@H]3CCCNC3)nc(Nc3ccc(S(=O)(=O)N4CCOCC4)cc3)c12 [GSK2177277] | 35
7 | Cc1ccc(C)c(NC(=O)NC2CCN(c3ccnc(Nc4ccc(F)cc4)n3)C2)c1 (stereo not shown) [GSK1379720] | 0
8 | Cc1cccc(NC(=O)Nc2ccc(Oc3ncnc4ccn(C)c34)cc2)c1 | 0
9 | COc1ccc(-c2coc3ccc(-c4nnc(SCc5ccc(OC)c(C(F)(F)F)c5)o4)cc23)cc1 | 0
10 | CC(C)c1nc(-c2cccc(NS(=O)(=O)c3c(F)cccc3F)c2F)c(-c2ccnc(Nc3ccc(N4CCOCC4)nc3)n2)s1 [GSK2008607] | 92.9
11 | O=C(Nc1cccc(-c2nn3ncccc3c2-c2ccnc(Nc3ccccc3)n2)c1)c1c(F)cccc1F [GSK198271] | 0
12 | O=c1[nH]cc(-c2ccc(N3CCOCC3)cc2)c2sc(-c3cn[nH]c3)cc12 [GSK2276055] | 39
13 | COC(=O)Nc1nc2cc(Oc3ccc(NC(=O)Nc4cc(C(F)(F)F)ccc4F)cn3)ccc2[nH]1.Cl.Cl [GW681170] | 0
14 | Cl.Cl.NCC(NCc1ccc(-c2ccnc3[nH]ccc23)s1)c1ccccc1 (stereo not shown) [GSK1321565] | 0
15 | CCS(=O)(=O)c1ccc(OC)c(Nc2nccc(-c3c(-c4cccc(NC(=O)c5c(F)cccc5F)c4)nn4ncccc34)n2)c1 [GSK326180] | 0
16 | COc1cccc(-c2ccc3c(NC(=O)C4CC4)n[nH]c3n2)c1 [SB-710903] | 0
17 | CSc1cccc2c(-c3ccncn3)c(-c3ccc(F)cc3)nn12 [GW514786] | 0
18 | COc1cc2c(cc1OCCN1CCNCC1)ncc1c3ccc(C#N)cc3[nH]c21 | 0
19 | Cn1cc(-c2ccc3c(c2)CCN3C(=O)Cc2cccc(F)c2)c2c(N)ncnc21 [GSK2603358] | 0

Row | Structure (SMILES) | %Inh [%]
20 | C[C@@H](Oc1cc(-n2cnc3cc(-c4ccnc(NCCS(C)(=O)=O)c4)ccc32)sc1C(N)=O)c1ccccc1Cl [GSK907232] | 12
21 | COc1cccc(C(=O)Nc2cccc(Oc3ccc4nc(NC(=O)C5CC5)cn4n3)c2)c1 | 0
22 | Cl.c1ccc(-c2ccc3c(Nc4ccc5[nH]ncc5c4)ccnc3c2)nc1 [GW440137] | 0
23 | Cn1cc(-c2[nH]c3cc(NC(=O)[C@H](N)C4CCCCC4)cc4c3c2C=NNC4=O)cn1 | 0
24 | CCn1c(-c2nonc2N)nc2c(C#CC(C)(C)O)ncc(OCCCCN)c21.O=C(O)C(F)(F)F.O=C(O)C(F)(F)F [GSK507274] | 0
25 | CN(C)S(=O)(=O)c1cc(-c2ccc3nccc(-c4cccc(S(N)(=O)=O)c4)c3c2)cnc1N [GSK1669921] | 31
26 | CCn1c(-c2nonc2N)nc2c(C#CC(C)(C)O)nc(OC[C@H](N)c3ccccc3)cc21 [GSK943949] | 0
27 | Cl.c1ccc(-c2ccc3c(Nc4ccc5[nH]ccc5c4)ccnc3c2)nc1 [GW440138] | 0
28 | Nc1n[nH]c2cnc(-c3ccccc3)cc12 [SB-642124] | 0
29 | O=C(Nc1n[nH]c2cc(-c3ccoc3)ccc12)C1CC1 [SB-738481] | 16
30 | FC(F)(F)c1ccc(/C=C/c2cncnc2Nc2ccc3[nH]c(Cc4ccccc4)nc3c2)cc1 [GW709199] | 0
31 | CC(C)(C)c1ccc2nccc(Nc3cccc(O)c3)c2c1 [GW856795] | 0
32 | COc1cc(Nc2nccc(-c3c(-c4cccc(NC(=O)c5c(F)cccc5F)c4)nn4ccccc34)n2)cc(OC)c1OC [GSK323521] | 33
33 | Clc1ccc(-c2nn3ncccc3c2-c2ccnc(Nc3ccc4c(c3)OCCO4)n2)cc1 [GW829116] | 0
34 | Cl.Cl.NCC(C(=O)Nc1cc(Br)c(-c2ccnc3[nH]ccc23)s1)c1ccccc1 (stereo not shown) [GSK1269851] | 10
35 | Fc1ccc(-c2ncn(C3CCNCC3)c2-c2ccnc(Oc3ccc(-c4ccccc4)cc3)n2)cc1 [SB-245391] | 0
36 | COc1cccc(C2=C(Nc3ccc(Cl)c(C(=O)O)c3)C(=O)NC2=O)c1 [SB-390769] | 0
37 | O=C(Nc1ccccc1F)NC1CCN(c2ccnc(Nc3ccc(F)cc3)n2)CC1 [GSK1379800] | 0
